# Test results reported in PubChem BioAssay AID372 (MTDP, 2006).
# Hit rate of the full screen: of about 100,000 compounds, about 770 (0.77%) were called active. The sample holds actives, similar compounds and a random draw of the others, so the mix is not that of the screen. Cut-off read from the data, not from the text of the source: active = inhibition above about 50%; inactive = the rest.
# Target: Gag-Pol polyprotein (Human immunodeficiency virus type 1 group M subtype B (isolate HXB2)) (UniProt P04585)
# Test: RNase H inhibition, HIV 1 Gag Pol polyprotein, FRET biochemical assay, screening (AID 372)
# Conditions: HIV-1 RT RNase H, FRET RNA/DNA substrate fluorescence; at 10 µM; hits give high values
row,SMILES,inhibition
1,Cc1sc(NC(=O)c2ccc(F)cc2)c(C(N)=O)c1C,8% (inactive)
2,COc1ccc(Nc2ccc(C(F)(F)F)cc2[N+](=O)[O-])cc1,7% (inactive)
3,Cc1cccc(OCCOC(=O)Nc2cccc(Cl)c2)c1,44% (inactive)
4,O=C(Nc1cccc(Cl)c1)Nc1nc2ccc(Br)cc2s1,35% (inactive)
5,O=C(COc1ccccc1Br)N/N=C/c1ccccc1,3% (inactive)
6,CC(C)C(NC(=O)CN(c1ccccc1F)S(C)(=O)=O)C(C)C,11% (inactive)
7,O=C(N=Nc1c(O)[nH]c2ccc(Br)cc12)C1COc2cc3ccccc3cc2O1 (centres undefined),4% (inactive)
8,COc1ccc2c(c1)-c1c(ssc1=S)C(C)(C)N2C(=O)c1ccc(OC)c(OC)c1,4% (inactive)
9,CCCCOC(=O)c1ccc(NC(=O)COc2ccccc2Br)cc1,15% (inactive)
10,CCC1CCc2c(sc(NC(=O)CCC(=O)O)c2C#N)C1 (centres undefined),2% (inactive)
11,Cc1ccc(NC(=O)c2ccc(Cl)c(Cl)c2)c([N+](=O)[O-])c1,1% (inactive)
12,CC(NC(=O)CSCc1ccccc1Cl)c1ccccc1 (centres undefined),54% (active)
13,COc1cc(/C=C2/SC(N)=NC2=O)ccc1OCc1ccccc1[N+](=O)[O-],39% (inactive)
14,COc1cc(C=O)ccc1OCCCOc1ccc([N+](=O)[O-])cc1Cl,29% (inactive)
15,O=C(Nc1ccc(Cl)cc1)Nc1cc(Cl)cc(Cl)c1,6% (inactive)
16,O=C1/C(=C\c2ccc(O)c(O)c2)SC(=S)N1c1cccc(C(F)(F)F)c1,48% (inactive)
17,O=C(NCCSc1ccccn1)c1ccc([N+](=O)[O-])cc1,0% (inactive)
18,COc1ccc(Cl)cc1C(=O)Nc1sc(C)c(C)c1C#N,74% (active)
19,CCCCCOc1ccc(/C=N\Nc2nc(-c3ccccc3)cc(-c3ccccc3)n2)cc1,8% (inactive)
20,Cc1ccc(CN2CCN(/N=C\c3ccccc3)CC2)cc1,8% (inactive)
21,CCOC(=O)C1=C(C)N=c2s/c(=C\c3ccc(-c4cc(C)c(C)c([N+](=O)[O-])c4)o3)c(=O)n2C1c1ccc(OC)cc1 (centres undefined),55% (active)
22,COC(=O)c1ccc(COc2ccc3c(c2)oc(=O)c2cc(OC)ccc23)cc1,59% (active)
23,COc1ccc(C(N)=O)cc1NC(=O)c1cccs1,0% (inactive)
24,O=C(O)CC(C(=O)O)N1C(=O)/C(=C\C(Cl)=C/c2ccc([N+](=O)[O-])cc2)SC1=S (centres undefined),14% (inactive)

row,SMILES,inhibition
1,CN1C(=O)/C(=C\c2ccc(Sc3ccc(Cl)cc3)o2)SC1=S,22% (inactive)
2,O=C(c1ccccc1)c1cccc(NC(=O)C2CCCCC2)c1,51% (active)
3,Cc1ccc(C(=O)c2cccc(C(=O)c3ccc(C)c(C)c3)c2)cc1C,8% (inactive)
4,CC(=O)c1cc(C#N)c(SCC(=O)c2ccc(O)c(O)c2)nc1C,75% (active)
5,CC(=O)Nc1ccc(-c2nc(-c3ccccc3)c3cc(NC(C)=O)ccc3n2)cc1,8% (inactive)
6,Cc1ccccc1-n1c(O)c(C=NCc2ccccc2F)c(=O)[nH]c1=O,9% (inactive)
7,O=C(Nc1ccccc1-c1nc2ccccc2[nH]1)c1ccc([N+](=O)[O-])cc1,44% (inactive)
8,Cc1ccc(C(=O)NC(=S)Nc2cc(Cl)cc(Cl)c2)cc1,14% (inactive)
9,N#Cc1c(-c2ccccc2)cc(-c2ccco2)c(C#N)c1N,18% (inactive)
10,Cc1ccc(/C=C2/SC(=S)N(CCCC(=O)Nc3cc(Cl)ccc3O)C2=O)cc1,16% (inactive)
11,CCOC(=O)c1c(C)oc2c1C(=O)C(=O)C(Br)=C2,2% (inactive)
12,Cc1cc(C)n(-c2ccc(N3CCOCC3)nn2)n1,11% (inactive)
13,COc1ccc(N2C(=O)/C(=C/c3ccc(-c4ccc([N+](=O)[O-])c(C)c4)o3)SC2=S)cc1,64% (active)
14,O=C1/C(=C\c2ccc(O)cc2)SC(=S)N1c1ccc(Cl)cc1,36% (inactive)
15,O=C(Nc1ccc2oc(-c3cccc(Cl)c3)nc2c1)c1ccc2c(c1)OCCO2,37% (inactive)
16,COc1ccc(-n2cccc2/C=C2\C(=O)NC(=S)N(c3ccc(Br)cc3)C2=O)cc1,32% (inactive)
17,CCc1ccc(-c2nc3cc(NC(=O)COc4ccc([N+](=O)[O-])cc4)ccc3o2)cc1,43% (inactive)
18,O=C(/C=C/c1ccco1)Nc1cccc(-c2nc3ccccc3o2)c1,10% (inactive)
19,O=C(O)c1ccc(C(=O)Nc2ccc(I)cc2)c(C(=O)O)c1,9% (inactive)
20,Cc1cc(C)nc(/N=C(/N)Nc2ccc(C(=O)O)cc2)n1,3% (inactive)
21,CCOC(=O)c1c(NC(=O)c2ccc(S(=O)(=O)N3CCCCCC3)cc2)sc2c1CCC2,6% (inactive)
22,O=C(NC(=S)Nc1ccc(-c2nc3ccccc3o2)cc1)c1cccs1,55% (active)
23,COc1ccccc1CC(=O)Nc1ccc(Br)c(C)c1,59% (active)
24,CCCOc1ccc(/C=C2\C(=O)N(c3ccc(S(N)(=O)=O)cc3)N=C2C)cc1OC,6% (inactive)

row,SMILES,inhibition
1,O=C1N=c2ccc(Cl)cc2=C1c1sc(=O)n(-c2ccccc2)c1O,42% (inactive)
2,CCOC(=O)C1=C(C)N=c2s/c(=C\c3cccc(OCc4ccccc4Cl)c3)c(=O)n2C1c1ccc(Cl)cc1 (centres undefined),11% (inactive)
3,C=CCc1ccccc1OCCOc1ccc(Br)cc1/C=C(\C#N)C(N)=O,60% (active)
4,N#Cc1ccc(C=Nc2cc(Cl)cc(Cl)c2)cc1,11% (inactive)
5,CCN(Cc1ccccc1)C(=O)c1ccccc1C,6% (inactive)
6,Cc1cc(C)cc(NCc2ccc3c(c2)OCO3)c1,9% (inactive)
7,Cc1ccc(-c2ccc(C=C3C(=O)NC(=O)NC3=O)o2)c([N+](=O)[O-])c1,14% (inactive)
8,CCN1C(=O)/C(=C\c2cccc(O)c2)SC1=S,28% (inactive)
9,Cc1ccc(SCC(=O)N2CCCC2)cc1,6% (inactive)
10,COc1ccc(/C=C2/SC(=O)N(CNc3ccc(I)cc3)C2=O)cc1,6% (inactive)
11,O=[N+]([O-])c1ccc(-c2nnc(-c3ccco3)o2)c(Cl)c1,8% (inactive)
12,N=C1S/C(=C\c2ccc3c(c2)OCO3)C(=O)N1c1ccc(F)cc1,43% (inactive)
13,Cc1ccc(-c2n[nH]c(=S)n2N=Cc2ccc(O)c(O)c2)cc1,60% (active)
14,O=C(/C=C/c1ccccc1F)c1c(-c2ccccc2)c2cc(Cl)ccc2[nH]c1=O,48% (inactive)
15,COC(=O)C1=C(C)NC2=C(C(=O)CC(c3ccccc3)C2)C1c1cc(Br)c(O)c(OC)c1 (centres undefined),15% (inactive)
16,O=C(/C=C/c1ccccc1)N1CCN(c2ccccc2)CC1,0% (inactive)
17,CCOC(=O)/C=C/COc1ccc2oc(-c3ccccc3)c(C(=O)OCC)c2c1,10% (inactive)
18,O=C(Cc1ccccc1Cl)c1ccc(O)cc1O,7% (inactive)
19,O=C1c2cccc3ccc(Cl)c(c23)C(=O)N1O,90% (active)
20,C=CCc1cccc2cc(C(=O)Nc3ccc(C)c(Cl)c3)c(=O)oc12,0% (inactive)
21,NNC(=O)c1cc(C(=O)O)nc2ccc(Br)cc12,6% (inactive)
22,COc1cccc2cc(C(=O)O)c(=O)oc12,6% (inactive)
23,COc1ccc(-c2c(C#N)c(N)nc(SCC(=O)OCc3ccccc3)c2C#N)cc1,15% (inactive)
24,COc1ccc2nc(-c3ccccc3)c(-c3ccccc3)nc2c1,6% (inactive)

row,SMILES,inhibition
1,O=C(Nc1ccc(O)cc1)c1ccc(N2C(=O)c3cccc([N+](=O)[O-])c3C2=O)cc1,3% (inactive)
2,CC1=NN(c2ccc(C)cc2)C(=O)/C1=C/c1ccc(-c2ccc(Cl)c(C(=O)O)c2)o1,24% (inactive)
3,COC(=O)c1ccccc1NS(=O)(=O)c1ccccc1,57% (active)
4,CN1C(=O)C(=C/C=C/c2ccco2)C(=O)N(C)C1=S,16% (inactive)
5,CSCCNS(=O)(=O)c1ccc(C)c([N+](=O)[O-])c1,0% (inactive)
6,CC1=C(C#N)C(=O)NC(=O)/C1=C\c1ccc(-c2cc(C)c(C)cc2[N+](=O)[O-])o1,56% (active)
7,COc1ccc(-n2nc3ccc(NC(=O)c4ccc(I)cc4)cc3n2)cc1,51% (active)
8,Cc1ccc(C(=O)OCC(=O)c2ccc(Br)cc2)cc1[N+](=O)[O-],0% (inactive)
9,O=C(Nc1cccc(-c2nc3cc(Cl)ccc3o2)c1)c1ccc2c(c1)OCCO2,9% (inactive)
10,O=C(N1CCN(C(c2ccccc2)c2ccccc2)CC1)C12CC3CC(CC(C3)C1)C2,25% (inactive)
11,O=C(Nc1ccc(Cl)cc1Cl)c1ccc(-c2ccccc2)cc1,0% (inactive)
12,COc1ccc(-n2nc3cc(C)c(NC(=O)c4ccc(-c5cccc([N+](=O)[O-])c5)o4)cc3n2)cc1,42% (inactive)
13,O=C(O)Cn1cc(/C=C2/C(=O)NC(=O)N(c3ccccc3F)C2=O)c2ccccc21,10% (inactive)
14,CCOC(=O)c1c(NC(=O)c2ccc3c(c2)OCCO3)sc2c1CCCC2,5% (inactive)
15,COc1ccc(Cl)cc1C(=O)Nc1cccc(C)n1,0% (inactive)
16,COc1ccc(OC)c(C2NC(=S)NC(C)=C2C(=O)OCCOc2ccccc2)c1 (centres undefined),50% (active)
17,CCOc1ccc(NC(=O)c2c(NC(=O)c3ccco3)sc3c2CCCC3)cc1,4% (inactive)
18,COc1ccc(CC(=O)N/N=C/c2ccc(-c3cc(Cl)ccc3C)o2)cc1,74% (active)
19,Oc1ccc2c(c1)C1CCCCC1(N1CCCCC1)O2 (centres undefined),0% (inactive)
20,CC(=O)Oc1ccc(C(=O)Nc2cccc(C(=O)O)c2C)cc1,55% (active)
21,COc1ccc(C2CC(=O)C3=C(C2)Nc2ccccc2NC3c2c(F)cccc2Cl)cc1 (centres undefined),24% (inactive)
22,CCc1cc2c(=O)n(N)c(CCC(=O)O)nc2s1,6% (inactive)
